Test systems include HCT-15 colon; HT29 colon; SNB-75 CNS; SNB-19 CNS; U251 CNS; PC-3 prostate; SK-MEL-5 melanoma; UACC-62 melanoma; SK-MEL-28 melanoma; SK-MEL-2 melanoma; EKVX NSCLC; SN12C renal; UO-31 renal; ACHN renal; CAKI-1 renal; A498 renal; CCRF-CEM leukemia; MOLT-4 leukemia; TK-10 renal.
Experiment in all cases: NCI-60 one-dose screen, 48 h (100 = growth as untreated, 0 = no growth, -100 = all killed)
Details in all cases: 10 µM unless noted

The structures appear in SMILES notation. The panel holds about 83,000 compounds, 20% with a hit somewhere; the sample as a whole holds those more often.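 Compound tested at a single concentration for 48 hours in 96-well plates; a percent growth value below 10 was scored as active.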 Unmarked numbers belong to inactive results. Active and inactive are the calls of the source.

Take `C(=C\c1cc(/C=C/c2ccccc2)c2ccccc2n1)/c1ccccc1`: the growth is 29.2% in the assay with HCT-15 colon; 86% in the assay on HT29 colon; 115% in the assay with SNB-75 CNS; 97.7% with SNB-19 CNS; 62.3% in the assay with U251 CNS; 78.2% with PC-3 prostate. Further, the growth in the assay with SK-MEL-5 melanoma was 81.7%; with UACC-62 melanoma, 93.4%; in the assay with SK-MEL-28 melanoma, 114%; in the assay with SK-MEL-2 melanoma, 122%; in the assay on EKVX NSCLC, 100%; in the assay on SN12C renal, 76.8%. For the same compound, the growth was 88.5% in the assay with UO-31 renal; 107% with ACHN renal; 94.2% with CAKI-1 renal; 132% with A498 renal; 60.8% with CCRF-CEM leukemia; 32.1% in the assay on MOLT-4 leukemia.

Take `CCOc1ccc(C(=O)NC(=S)Nc2ccc(S(N)(=O)=O)cc2)cc1`: the growth in the assay with HCT-15 colon was 111% [100 µM]; in the assay on HT29 colon, 98.1% [100 µM]; in the assay on SNB-75 CNS, 76.9% [100 µM]; in the assay with SNB-19 CNS, 104% [100 µM]; in the assay on U251 CNS, 96.7% [100 µM]; in the assay with PC-3 prostate, 92.1% [100 µM]. For the same compound, the growth in the assay on SK-MEL-5 melanoma is 88.1% [100 µM]; with UACC-62 melanoma it was 94.8% [100 µM]; with SK-MEL-28 melanoma, 107% [100 µM]; in the assay with SK-MEL-2 melanoma it was 104% [100 µM]; in the assay with EKVX NSCLC, 101% [100 µM]; in the assay with SN12C renal it was 100% [100 µM]. Further, the growth in the assay on UO-31 renal is 77.9% [100 µM]; in the assay on TK-10 renal, 92.6% [100 µM]; in the assay on ACHN renal, 101% [100 µM]; with CAKI-1 renal, 87.9% [100 µM]; in the assay with MOLT-4 leukemia it was 110% [100 µM].

For the compound `O=C(N/N=C/c1ccc(-c2ccc(O)cc2)o1)c1[nH]c2ccc(Br)cc2c1-c1ccccc1`, the growth in the assay on HCT-15 colon was 2.62% (active); in the assay on HT29 colon it was -34.8% (active); with SNB-75 CNS it was -2.73% (active); in the assay on SNB-19 CNS, 10.3%; with U251 CNS, -29.2% (active); in the assay with PC-3 prostate, -6.14% (active). For the same compound, the growth in the assay with SK-MEL-5 melanoma is -82.9% (active); in the assay on UACC-62 melanoma, -14.9% (active); with SK-MEL-28 melanoma, -27% (active); in the assay with SK-MEL-2 melanoma it was 1.84% (active); in the assay with EKVX NSCLC, 8.78% (active); in the assay on SN12C renal, -57.9% (active). For the same compound, the growth was 1.62% (active) with UO-31 renal; -21.7% (active) in the assay on ACHN renal; 5.94% (active) in the assay on CAKI-1 renal; 38.2% with A498 renal; 4.83% (active) in the assay on CCRF-CEM leukemia; 0.944% (active) in the assay with MOLT-4 leukemia.

On to `COc1ccc(/C=C2\C(=O)Nc3ccc(Cl)cc32)cc1OCc1ccccn1`, for which the growth is 59.9% in the assay with HCT-15 colon; 76.5% in the assay on HT29 colon; 38.1% with SNB-75 CNS; 42.4% with SNB-19 CNS; -5.73% (active) in the assay with U251 CNS; 38.3% with PC-3 prostate. Further, the growth was 52.4% with SK-MEL-5 melanoma; 20.7% with UACC-62 melanoma; 68% with SK-MEL-28 melanoma; 96.2% in the assay with SK-MEL-2 melanoma; 23.8% in the assay on EKVX NSCLC; 44.3% with SN12C renal. Also, the growth with UO-31 renal is 5.88% (active); in the assay with ACHN renal, 12.2%; with CAKI-1 renal it was 24.3%; with A498 renal it was 120%; with CCRF-CEM leukemia it was 50.8%; in the assay on MOLT-4 leukemia, 45.7%.

On to `N#Cc1ccc(C(=O)Nn2c(N)cc3ccccc3c2=O)cc1`, for which the growth in the assay with HCT-15 colon was 103%; in the assay on HT29 colon it was 103%; in the assay with SNB-75 CNS it was 111%; in the assay on SNB-19 CNS, 94.6%; in the assay with U251 CNS it was 98%; with PC-3 prostate it was 94.6%. Also, the growth with SK-MEL-5 melanoma was 99.4%; with UACC-62 melanoma it was 86.1%; with SK-MEL-28 melanoma it was 104%; with SK-MEL-2 melanoma, 104%; in the assay on EKVX NSCLC it was 85.8%; with SN12C renal it was 89.9%. In addition, the growth with UO-31 renal was 64.9%; in the assay with TK-10 renal, 119%; in the assay with ACHN renal it was 92.9%; in the assay with CAKI-1 renal it was 78%; with CCRF-CEM leukemia, 94.7%; in the assay on MOLT-4 leukemia it was 84.6%.

In the case of `CCOC(=O)C1=C(N)N(c2ccccc2)C2=C(C(=O)CC(C)(C)C2)C1c1cccc(Cl)c1Cl` (stereo not drawn), the growth with HCT-15 colon was 65.8%; in the assay with HT29 colon it was 72.7%; in the assay with SNB-75 CNS, 56.8%; with SNB-19 CNS it was 41.7%; in the assay with U251 CNS, 55.2%; in the assay with PC-3 prostate, 35.3%. The growth was 77.6% in the assay with SK-MEL-5 melanoma; 55.6% in the assay on UACC-62 melanoma; 91% in the assay on SK-MEL-28 melanoma; 86.5% in the assay on SK-MEL-2 melanoma; 57.5% with EKVX NSCLC; 63% in the assay with SN12C renal. Besides, the growth in the assay with UO-31 renal is 75.5%; with TK-10 renal it was 95.2%; with ACHN renal, 57.9%; with CAKI-1 renal, 47.4%; in the assay with A498 renal it was 128%; with MOLT-4 leukemia it was 39.5%.

As for `CC(C)c1ccc2c(N)c(C(=O)Nc3cccc(C(F)(F)F)c3)sc2n1`, the growth was -0.908% (active) in the assay on HCT-15 colon; 29.2% with HT29 colon; 129% with SNB-75 CNS; 87.3% in the assay with SNB-19 CNS; 71.1% in the assay with U251 CNS; 73.7% in the assay with PC-3 prostate. In addition, the growth with SK-MEL-5 melanoma is 72.3%; in the assay with UACC-62 melanoma, 92.5%; with SK-MEL-28 melanoma, 80.2%; with SK-MEL-2 melanoma, 89.5%; in the assay on EKVX NSCLC, 47.4%; in the assay with SN12C renal, 76.2%. Moreover, the growth with UO-31 renal is 77.9%; in the assay with TK-10 renal it was 97.3%; in the assay with ACHN renal it was 76%; in the assay with A498 renal, 143%; in the assay on CCRF-CEM leukemia it was 38.9%; in the assay on MOLT-4 leukemia, 56.4%.

On to `COc1cc2oc(-c3cccc(NC(=O)[C@H](Cc4ccccc4)NC(=O)OC(C)(C)C)c3)cc(=O)c2c(OC)c1OC`, for which the growth is 17.4% in the assay with HCT-15 colon; 22.8% with HT29 colon; 97.6% in the assay with SNB-75 CNS; 40% in the assay with SNB-19 CNS; 36.6% with U251 CNS; 39.7% in the assay on PC-3 prostate. Further, the growth in the assay on SK-MEL-5 melanoma is 17.9%; in the assay with UACC-62 melanoma, 54.6%; in the assay on SK-MEL-28 melanoma it was 49.9%; in the assay on SK-MEL-2 melanoma it was 20.9%; with EKVX NSCLC it was 55.9%; in the assay with SN12C renal, 32%. The growth was 18.2% with UO-31 renal; 45.2% in the assay with TK-10 renal; 18.1% with ACHN renal; 77.9% with A498 renal; 32% with CCRF-CEM leukemia; 9.42% (active) in the assay on MOLT-4 leukemia.

Values taken from PubChem BioAssay (NCI).
